Among the data in PubChem BioAssay (Tox21) are Potency and activity change, positive = activation values, retold here.

Each structure is given as a SMILES string. “And” between values parts separate entries of the source, which are not always exact repeats. Identical values can stand only once. Inconclusive results are not listed. The source holds several records for some structures; these can differ, active in one and inactive in another. The source made the active and inactive calls. Unless noted, the call rests on the fitted dose curve; in most records, active means well fitted curve in the direction sought with a large enough effect in the repeat runs; inconclusive means weak or mixed curves; inactive means no such curve, though single readings can be large; an effect the other way counts as inactive or inconclusive.

Assay [1] is described as follows: qHTS assay to identify small molecule agonists of the constitutive androstane receptor (CAR) signaling pathway - cell viability counter screen (AID 1224836). Further: nearly all actives have a fitted effect of over 45% in size. Further: potency means the concentration at half of the fitted maximal effect. In a few lines: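 Cells were seeded and incubated 4 hrs. Compounds were added across 15 concentrations together with PK11195 at 0.75 uM final. Plates were incubated 23 hrs at 37 C. CellTiter-Fluor was added and fluorescence measured.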
Background: Quantitative high-throughput screening tests each substance at several concentrations.

Assay [2] can be described thus: qHTS assay to identify small molecule antagonists of the constitutive androstane receptor (CAR) signaling pathway - cell viability counter screen (AID 1224837). Further: nearly all actives have a fitted effect of over 45% in size. Further: potency means the concentration at half of the fitted maximal effect. In a few lines: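 HepG2 cells stably carrying hCAR and CYP2B6-2.2kb reporter, stimulated with 50 nM CITCO and compounds at 15 concentrations for 23 h at 37 C. Viability measured by CellTiter-Fluor fluorescence.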

Assay [3] concerns the target Nuclear receptor subfamily 1 group I member 3 (Homo sapiens) (UniProt Q14994). Nature of the assay: qHTS assay to identify small molecule antagonists of the constitutive androstane receptor (CAR) signaling pathway (AID 1224838). Further: nearly all actives have a fitted effect of over 40% in size. Further: potency means the concentration at half of the fitted maximal effect. The method, boiled down: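 HepG2 cells stably carrying hCAR and a CYP2B6-2.2kb luciferase reporter, seeded 4 hrs before compound (15 concentrations). Stimulated with 50 nM CITCO for 24 hr at 37 C. ONE-Glo luminescence read after 30 min at room temperature.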

Assay [4] has the same target. Nature of the assay: qHTS assay to identify small molecule agonists of the constitutive androstane receptor (CAR) signaling pathway (AID 1224839). Further: nearly all actives have a fitted effect of over 15% in size. Further: potency means the concentration at half of the fitted maximal effect. In a few lines: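 Cells were plated and incubated 4 hrs, then dosed with compounds at 15 concentrations. PK11195 was added to 0.75 uM final. After 24 hrs at 37 C, luciferase luminescence was measured.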
A short description of assay [5]: qHTS assay to identify small molecule antagonists of the estrogen related receptor signaling pathway with the pleiotropic PPARgamma coactivator (PGC) from Tox21 10K library (AID 1224841; call rule not given here; further: actives are mostly falling curves and most rising ones were filed inactive; nearly all actives have a fitted effect of over 50% in size). The method, boiled down: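 PGC/ERR cell line, 2,000 cells/well, pre-incubated 6 hours at 37 C, then exposed to compounds for 18 hours at 37 C; luciferase read with One-Glo luminescence after 30 min at room temperature.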

Assay [6] is described as follows: qHTS assay to identify small molecule agonists of the estrogen related receptor signaling pathway with the pleiotropic PPARgamma coactivator (PGC) from Tox21 10K library (AID 1224842). Further: nearly all actives have a fitted effect of over 15% in size. Further: potency means the concentration at half of the fitted maximal effect. The method, boiled down: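 Luminescence from One-Glo (30 min, room temperature) measured after PGC/ERR cells had 18 h at 37 C with pinned compound (23 nL in DMSO). Cells had been seeded at 2,000 per well and pre-incubated 6 h.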

For assay [7], the target named is Thyrotropin receptor (Homo sapiens) (UniProt P16473). Nature of the assay: qHTS assay to identify small molecule agonists of the thyroid stimulating hormone receptor (TSHR) signaling pathway (AID 1224843; calls by dose curve; further: nearly all actives have a fitted effect of over 45% in size). The method, boiled down: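 Screening of the Tox21 10K collection used HEK293 cells engineered with TSHR at 800 cells per well. After a 30-min room-temperature compound exposure, HTRF cAMP reagents were added and fluorescence recorded 1 h later.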
Sequence of Thyrotropin receptor (Homo sapiens) (P16473 whole entry, looked up): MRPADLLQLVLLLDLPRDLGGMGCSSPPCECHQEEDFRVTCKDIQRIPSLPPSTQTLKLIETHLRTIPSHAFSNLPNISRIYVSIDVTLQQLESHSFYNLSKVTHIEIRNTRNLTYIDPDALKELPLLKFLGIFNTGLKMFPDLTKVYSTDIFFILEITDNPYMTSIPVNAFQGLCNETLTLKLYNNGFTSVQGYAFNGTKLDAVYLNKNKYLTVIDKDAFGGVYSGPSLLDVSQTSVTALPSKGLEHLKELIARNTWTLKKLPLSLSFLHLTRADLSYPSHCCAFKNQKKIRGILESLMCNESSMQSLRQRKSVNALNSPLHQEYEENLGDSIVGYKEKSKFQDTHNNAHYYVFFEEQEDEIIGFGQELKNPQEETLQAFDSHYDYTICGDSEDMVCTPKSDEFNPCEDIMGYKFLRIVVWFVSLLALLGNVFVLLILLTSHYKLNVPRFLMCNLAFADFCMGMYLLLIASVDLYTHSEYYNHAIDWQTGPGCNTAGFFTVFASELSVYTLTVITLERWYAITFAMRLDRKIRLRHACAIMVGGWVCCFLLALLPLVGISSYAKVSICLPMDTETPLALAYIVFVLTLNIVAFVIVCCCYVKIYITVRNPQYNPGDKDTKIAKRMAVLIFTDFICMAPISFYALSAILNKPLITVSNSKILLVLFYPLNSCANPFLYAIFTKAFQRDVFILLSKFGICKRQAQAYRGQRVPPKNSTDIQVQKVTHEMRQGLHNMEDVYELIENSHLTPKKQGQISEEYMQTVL

Assay [8] can be described thus: qHTS assay to identify small molecule agonists of the hypoxia (HIF-1) signaling pathway - cell viability counter screen (AID 1224844; calls by dose curve; further: nearly all actives have a fitted effect of over 50% in size; further: potency means the concentration at half of the fitted maximal effect). In a few lines:
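HRE-bla ME-180 cells, 2,000/well in 0.5% dialyzed FBS medium, treated 17 h at 37C with compounds. Viability read in the same wells as the bla reporter, by CellTiter-Glo luminescence after 30 min at room temperature.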

The nature of assay [9]: qHTS assay to identify small molecule agonists of the hypoxia (HIF-1) signaling pathway (AID 1224846; active means well fitted activation curve with a large enough effect in the signal ratio in the repeat runs, not every such curve was filed as active; the % refers to the signal ratio). The method, boiled down: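 HRE-bla ME-180 beta-lactamase reporter cells in medium with 0.5% dialyzed FBS, pre-incubated 5 h then exposed to compounds 17 h at 37C, 5% CO2; reporter induction read with CCF4-AM FRET substrate.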
Assay [10] is described as follows: qHTS assay to identify small molecule agonists of H2AX - cell viability counter screen (AID 1224847; calls by dose curve; further: nearly all actives have a fitted effect of over 30% in size; further: potency means the concentration at half of the fitted maximal effect). The method, boiled down:
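Cytotoxicity counter screen in wild-type CHO-K1 cells: a 3 hr compound treatment at 37C across 15 concentrations, followed by CellTiter-Glo luminescence to gauge viable cells.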

Assay [11] in a line: qHTS assay to identify small molecule agonists of the estrogen related receptor (ERR) signaling pathway from Tox21 library (AID 1224849; calls by dose curve; further: nearly all actives have a fitted effect of over 15% in size). As to conditions: ERR reporter cell line, ONE-Glo luciferase, 18 h. In a few lines: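 ERR reporter cells (NTP line) pre-incubated 6 hours at 37 C, then exposed to compounds for 18 hours at 37 C. ONE-Glo luciferase luminescence was read after 30 minutes at room temperature.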

Assay [12] in a line: qHTS RealTime-Glo MT Cell Viability Assay in HepG2 cells - 24 hour (AID 1224867). Further: nearly all actives have a fitted effect of over 50% in size. Further: potency means the concentration at half of the fitted maximal effect. The method, boiled down:
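HepG2 suspension premixed with RealTime-Glo reagents is plated at 600 cells per well and left 5 h at 37 C/5% CO2. Compounds in DMSO then go in, and bioluminescence reflecting viable cell number is recorded over 40 h.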

The nature of assay [13]: qHTS RealTime-Glo MT Cell Viability Assay in HEK293 cells - 32 hour (AID 1224868). Further: nearly all actives have a fitted effect of over 50% in size. Further: potency means the concentration at half of the fitted maximal effect. In a few lines:
(§1)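 Reads taken at 0, 8, 16, 24, 32 and 40 h from the same wells. HEK293 cells (600/well) carried RealTime-Glo reagents from seeding, with compound added after a 5 h settle at 37 C.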

Assay [14] is described as follows: A CellTox Green Cytotoxicity Assay to monitor cytotoxicity in HEK293 cells - 40 hour (AID 1224871). Further: nearly all actives have a fitted effect of over 45% in size. Further: potency means the concentration at half of the fitted maximal effect. The method, boiled down: (§2)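 HEK293 cells, 600/well, were preincubated 5 hours and then exposed to compounds at 37 C for up to 40 hours. A cell-impermeant cyanine dye staining dead-cell DNA was read by fluorescence at 0, 8, 16, 24, 32 and 40 h time points.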
Assay [15] in a line: qHTS assay to identify small molecule antagonists of the estrogen related receptor signaling pathway with the pleiotropic PPARgamma coactivator (PGC) from Tox21 10K library - cell viability counter screen (AID 1224840; active means well fitted cell-killing curve with a large enough effect in the repeat runs, not every such curve was filed as active; further: nearly all actives have a fitted effect of over 40% in size; further: potency means the concentration at half of the fitted maximal effect). The method, boiled down: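 PGC/ERR cells (2,000/well) plated 6 h, then compound-treated for 17.5 h at 37 C. Viability measured by CellTiter-Fluor fluorescence after 30 min at 37 C, multiplexed with the pathway assay.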

Assay [16] is described as follows: qHTS assay to identify small molecule agonists of H2AX (AID 1224845; active means well fitted activation curve with a large enough effect in the signal ratio in the repeat runs, not every such curve was filed as active; the % refers to the signal ratio). In a few lines: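 Phospho-H2AX Ser139 measured by HTRF (ex 320 nm; em 665 and 620 nm) after 24 hr antibody incubation. Compounds, 15 concentrations, 0.76% DMSO, were applied to CHO-K1 cells for 3hr at 37C before lysis.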
Assay [17] can be described thus: qHTS RealTime-Glo MT Cell Viability Assay in HEK293 cells - 16 hour (AID 1224872). Further: nearly all actives have a fitted effect of over 50% in size. Further: potency means the concentration at half of the fitted maximal effect. The method, boiled down:
as §1

The nature of assay [18]: A CellTox Green Cytotoxicity Assay to monitor cytotoxicity in HEK293 cells - 0 hour (AID 1224869). Further: nearly all actives have a fitted effect of over 50% in size. The method, boiled down:
as §2

Assay [19] in a line: qHTS RealTime-Glo MT Cell Viability Assay in HepG2 cells - 40 hour (AID 1224870). Further: nearly all actives have a fitted effect of over 50% in size. The method, boiled down:
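Real-time viability: cells seeded at 600 per well together with NanoLuc and cell-permeant prosubstrate, compounds added after 5 h incubation. Luminescence tracked at 0, 8, 16, 24, 32 and 40 h of exposure.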
On the % scale 0 is the no-effect control and ±100 the full control effect.

Sequence of Nuclear receptor subfamily 1 group I member 3 (Homo sapiens) (Q14994 whole entry, looked up): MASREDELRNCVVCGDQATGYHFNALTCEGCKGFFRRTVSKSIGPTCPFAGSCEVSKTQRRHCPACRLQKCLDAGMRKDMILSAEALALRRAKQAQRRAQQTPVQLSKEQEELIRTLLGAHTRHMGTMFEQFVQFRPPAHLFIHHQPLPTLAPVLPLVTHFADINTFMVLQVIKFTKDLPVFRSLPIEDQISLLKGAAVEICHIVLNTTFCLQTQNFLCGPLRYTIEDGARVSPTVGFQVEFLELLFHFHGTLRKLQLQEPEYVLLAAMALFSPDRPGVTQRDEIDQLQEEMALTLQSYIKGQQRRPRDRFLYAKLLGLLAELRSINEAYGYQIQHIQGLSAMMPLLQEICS

Consider `CCCOC(=O)c1cc(O)c(O)c(O)c1`, for which the Potency entry in [1], in assay [2], in assay [3], in assay [5], in assay [7] and in assay [8] was “inactive” throughout. In addition, the Potency result in [9], in [10], in [12] and in assay [14] was “inactive” each time. Besides, the Potency entry in assay [4] was “inactive and 19.3 µM (active)”; in [6], 4.31 µM (active); in [13] it was 38.9 µM (active). For the same compound, the activity change, positive = activation in [11] (at 92.4 µM (top of the series)) was -50.8% (inactive) and -46.2% (inactive).
Regarding `O=C(O)c1cccc(C(=O)O)c1`, the Potency result in [1], in assay [2], in assay [15], in assay [7], in assay [8] and in assay [16] was “inactive” each time. Further, the Potency entry in assay [9], in assay [10], in assay [12], in [13], in assay [14] and in assay [17] was “inactive” in each case.
On to `COc1ccc(CCN(C)CCCC(C#N)(c2ccc(OC)c(OC)c2)C(C)C)cc1OC` (stereo not drawn), for which the Potency in assay [1] was 48.5 µM (active). For the same compound, the Potency entry in assay [15], in [8], in assay [10], in [18] and in assay [14] was “inactive” each time.
As to `CC(C)(C)NC(=O)[C@@H]1CN(Cc2cccnc2)CCN1C[C@@H](O)C[C@@H](Cc1ccccc1)C(=O)N[C@H]1c2ccccc2C[C@H]1O`, the Potency entry in [1], in [2], in [15], in assay [8], in [16] and in assay [9] was “inactive” each time. Moreover, the Potency result in assay [10], in [12], in [13], in assay [18], in [19] and in assay [14] was “inactive” in each case. The Potency result in [17] was “inactive”.
In the case of `COc1ccc(CCN2CCC(Nc3nc4ccccc4n3Cc3ccc(F)cc3)CC2)cc1`, the Potency in assay [2] was 17.6 µM (active) and 29.8 µM (active); in assay [3] it was 17.6 µM (active) and 26.6 µM (active); in [15] it was 19.8 µM (active) and 29.8 µM (active); in assay [8] it was 12.6 µM (active); in assay [10], 32.6 µM (active); in [12], 17.8 µM (active) and 13.4 µM (active). The Potency was 6.3 µM (active) and 15.1 µM (active) in [13]; 11.2 µM (active) and 23.9 µM (active) in assay [14]; 8.9 µM (active) and 9.52 µM (active) in assay [17]. Also, the Potency result in assay [4], in assay [6] and in assay [7] was “inactive” throughout. In addition, the figures for the activity change, positive = activation in [11] (at 42.5 µM (top of the series)) and in assay [11] (at 92.4 µM (top of the series)) were -69.8% (inactive) and -76.4% (inactive), respectively.
`COC(=O)/C=C/c1ccccc1`: the Potency entry in assay [2], in [3], in assay [4], in [15], in [7] and in [8] was “inactive” in each case. Moreover, the Potency entry in [16], in assay [9], in [10], in assay [12], in assay [13] and in [19] was “inactive” each time. For the same compound, the Potency result in assay [17] is “inactive”. Further, the Potency entry in assay [14] was “inactive and 21.9 µM (active)”.
In the case of `CC(N)=O`, the Potency result in [1], in [2], in assay [15], in assay [7], in assay [8] and in [16] was “inactive” throughout. Besides, the Potency result in assay [10], in [12], in assay [13], in [18], in assay [19] and in [14] was “inactive” throughout.
On to `CCC(=O)/C=C/C1C(C)=CCCC1(C)C` (stereo not drawn), for which the Potency entry in assay [1], in assay [2], in assay [15], in [7], in [8] and in [16] was “inactive” in each case. In addition, the Potency entry in assay [9], in assay [10], in [12], in assay [13], in [18] and in assay [19] was “inactive” in each case. In addition, the Potency in assay [14] is 49.1 µM (active) and inactive.
